Assay results published in PubChem BioAssay (EPA / NIEHS).
Where a structure was tested more than once in an assay, its records may differ in their call. Calls of active or inactive are those of the source. The calls were made as follows: active = hit-call score of the fitted dose curve at least 0.9, where 1 is the maximum; inactive = score below 0.9.

Key:
[1] = APR_HepG2_CellLoss_72hr: Apredica 72-hour HepG2 Assay for Cell Loss (AID 2282915); details: high-content imaging
In short: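 HepG2 cells were exposed for 72 hr to compounds at 0.39–200 uM (ten concentrations, duplicate) in 0.5% v/v final DMSO. Nuclei were stained with Hoechst 33342 after 3.7% formaldehyde fixation, imaged at 20x, and counted; fits bidirectional versus DMSO.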

[2] = APR_HepG2_P-H2AX_72hr: Apredica 72-hour HepG2 Assay for H2AX Phosphorylation (AID 2282916); details: imaging, actives raise or lower the signal;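 also: phospho-histone H2A.x immunostain intensity per cell marking DNA damage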
In short: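 HepG2 human liver cells were exposed for 72 hr to compounds at 0.39–200 uM (10 concentrations, duplicate per plate) in 0.5% v/v DMSO. Fixed, permeabilized cells were immunolabeled for phospho-histone H2A.x with Hoechst 33342 and imaged by HCS fluorescence; bidirectional fit versus DMSO.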

[3] = APR_HepG2_MitoMembPot_72hr: Apredica 72-hour HepG2 Assay for Mitochondrial Membrane Potential (AID 2282917); details: imaging, actives raise or lower the signal
In short: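 HepG2 cells exposed 72 h to compounds at 0.39–200 uM (0.5% v/v DMSO, duplicates); MitoTracker Red CMXRos 250 nM loaded 30 min before 3.7% formaldehyde fixation, imaged by HCS fluorescence. Bidirectional fit versus DMSO.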

[4] = APR_HepG2_MicrotubuleCSK_72hr: Apredica 72-hour HepG2 Assay for Microtubule CSK Stabilty (AID 2282919); details: HepG2 microtubule cytoskeleton, high-content imaging, actives raise or lower the signal
In short: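 HepG2 human liver cells were dosed for 72 h at ten concentrations from 0.39 to 200 uM in duplicate (0.5% v/v DMSO final). Fixed, permeabilized cells were immunostained for alpha-tubulin (Cy5) with a Hoechst counterstain and imaged at 20x.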

[5] = APR_HepG2_P-H2AX_24hr: Apredica 24-hour HepG2 Assay for H2AX Phosphorylation (AID 2282920); details: high-content imaging, actives raise or lower the signal
In short: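 HepG2 cells dosed 24 h at 0.39–200 uM (10 points, duplicate, 0.5% DMSO final). Formaldehyde-fixed and permeabilized, then immunostained for phospho-H2A.x with Hoechst. Fluorescence quantified by high-content imaging, fitted bidirectionally versus DMSO.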

[6] = APR_HepG2_StressKinase_24hr: Apredica 24-hour HepG2 Assay for Stress Kinase (AID 2282922); details: HepG2 stress kinase (phospho-c-Jun) imaging, actives raise or lower the signal
In short: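 HepG2 cells exposed 24 hr to compound at 0.39–200 uM (10 concentrations, duplicate), 0.5% v/v DMSO final. Fixed in 3.7% formaldehyde, permeabilized with Triton X-100, immunolabeled for phospho-c-Jun with Hoechst 33342; HCS fluorescence imaging, bidirectional fit versus DMSO.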

[7] = APR_HepG2_p53Act_72hr: Apredica 72-hour HepG2 Assay for p53 Activation (AID 2282923); details: high-content imaging, actives raise or lower the signal;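 also: average cellular p53 protein immunofluorescence intensity in HepG2 cells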
In short: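 Cells were dosed for 72 hr with compounds at 0.39–200 uM in duplicate (final DMSO 0.5% v/v), then fixed in 3.7% formaldehyde, permeabilized with Triton X-100 and immunostained for p53 (Cy5) with Hoechst 33342 nuclear counterstain.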

[8] = APR_HepG2_MitoMass_72hr: Apredica 72-hour HepG2 Assay for Mitochondrial Mass (AID 2282924); details: high-content imaging, actives raise or lower the signal;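 also: MitoTracker Red CMXRos stain intensity per cell imaged as mitochondrial mass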
In short: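 HepG2 cells were exposed for 72 hr to compounds at 0.39–200 uM (ten concentrations, duplicate, 0.5% v/v DMSO final). Live cells were stained with 250 nM MitoTracker Red CMXRos for 30 min, then fixed in 3.7% formaldehyde and imaged by HCS fluorescence.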

[9] = APR_HepG2_NuclearSize_72hr: Apredica 72-hour HepG2 Assay for Nuclear Size (AID 2282925); details: high-content imaging, actives raise or lower the signal
In short: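 HepG2 cells were exposed to compounds at ten concentrations from 0.39 to 200 uM (duplicate, 0.5% DMSO final) for 72 hr. After fixation in 3.7% formaldehyde, nuclei were stained with Hoechst 33342 (2 ug/mL) and imaged at 20x.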

[10] = ATG_CRE_CIS: Attagene CIS-FACTORIAL HepG2 Assay for human cAMP Responsive Element (CRE) binding protein 3 (AID 2282926); details: HepG2 CRE cis-reporter, Attagene multiplexed mRNA; actives raise or lower the signal
In short: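 HepG2 cells transiently transfected with cis-element-driven multiple reporter transcription units; CRE reporter mRNA measured 24 h after dosing by RT-PCR, 6-FAM labelling, HpaI digestion and capillary electrophoresis. Bidirectional fit versus DMSO baseline.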

[11] = target: CCAAT/enhancer-binding protein beta (Homo sapiens) (UniProt P17676); test: ATG_C_EBP_CIS: Attagene CIS-FACTORIAL HepG2 Assay for human CCAAT/Enhancer Binding Protein (C/EBP) beta (AID 2282927); details: HepG2 Attagene cis-factorial transcription factor reporter; actives raise or lower the signal
Chain of CCAAT/enhancer-binding protein beta (Homo sapiens) (P17676 whole entry, looked up): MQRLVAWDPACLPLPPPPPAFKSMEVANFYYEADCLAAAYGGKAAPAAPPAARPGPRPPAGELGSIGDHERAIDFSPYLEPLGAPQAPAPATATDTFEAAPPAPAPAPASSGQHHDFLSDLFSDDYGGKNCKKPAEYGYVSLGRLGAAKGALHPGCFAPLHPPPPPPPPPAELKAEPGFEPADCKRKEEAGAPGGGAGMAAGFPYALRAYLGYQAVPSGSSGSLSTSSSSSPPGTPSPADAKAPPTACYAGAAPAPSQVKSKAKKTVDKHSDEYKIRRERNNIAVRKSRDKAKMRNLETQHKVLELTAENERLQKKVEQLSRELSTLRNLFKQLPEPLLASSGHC
In short: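 RT-PCR/capillary electrophoresis fluorescence of reporter mRNA, 24 h post-dose, in HepG2 cells carrying transfected cis-promoter reporter units. Bidirectional curve fitting against DMSO baseline captures gain or loss of signal.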

[12] = ATG_CMV_CIS: Attagene CIS-FACTORIAL HepG2 Assay for human CMV (Internal Marker) (AID 2282928); details: HepG2 CMV promoter reporter, transcription factor profiling; actives raise or lower the signal;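 also: endpoint acts as a background internal control marker rather than a target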
In short: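 HepG2 cells transiently transfected with multiple cis-regulated reporter units; 24 h compound exposure. Reporter mRNA quantified by RT-PCR, 6-FAM primer-extension labeling, HpaI digestion and capillary electrophoresis; bidirectional fitting against DMSO baseline.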

[13] = ATG_DR4_LXR_CIS: Attagene CIS-FACTORIAL HepG2 Assay for human Liver X Receptor (LXR), DR4 submotif (AID 2282929); details: HepG2 Attagene DR4 cis-reporter, mRNA transcription; actives raise or lower the signal
In short: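 HepG2 cells were transiently transfected with multiple cis-regulated reporter units and dosed for 24 hours. The DR4 reporter mRNA was quantified by RT-PCR, 6-FAM labelling and capillary electrophoresis. Bidirectional fits used DMSO as baseline.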

[14] = target: Aryl hydrocarbon receptor (Homo sapiens) (UniProt P35869); test: ATG_Ahr_CIS: Attagene CIS-FACTORIAL HepG2 Assay for human Aryl Hydrocarbon Receptor (Ahr) (AID 2282930); details: HepG2 AhR cis-factorial reporter transcription; actives raise or lower the signal
Chain of Aryl hydrocarbon receptor (Homo sapiens) (P35869 whole entry, looked up): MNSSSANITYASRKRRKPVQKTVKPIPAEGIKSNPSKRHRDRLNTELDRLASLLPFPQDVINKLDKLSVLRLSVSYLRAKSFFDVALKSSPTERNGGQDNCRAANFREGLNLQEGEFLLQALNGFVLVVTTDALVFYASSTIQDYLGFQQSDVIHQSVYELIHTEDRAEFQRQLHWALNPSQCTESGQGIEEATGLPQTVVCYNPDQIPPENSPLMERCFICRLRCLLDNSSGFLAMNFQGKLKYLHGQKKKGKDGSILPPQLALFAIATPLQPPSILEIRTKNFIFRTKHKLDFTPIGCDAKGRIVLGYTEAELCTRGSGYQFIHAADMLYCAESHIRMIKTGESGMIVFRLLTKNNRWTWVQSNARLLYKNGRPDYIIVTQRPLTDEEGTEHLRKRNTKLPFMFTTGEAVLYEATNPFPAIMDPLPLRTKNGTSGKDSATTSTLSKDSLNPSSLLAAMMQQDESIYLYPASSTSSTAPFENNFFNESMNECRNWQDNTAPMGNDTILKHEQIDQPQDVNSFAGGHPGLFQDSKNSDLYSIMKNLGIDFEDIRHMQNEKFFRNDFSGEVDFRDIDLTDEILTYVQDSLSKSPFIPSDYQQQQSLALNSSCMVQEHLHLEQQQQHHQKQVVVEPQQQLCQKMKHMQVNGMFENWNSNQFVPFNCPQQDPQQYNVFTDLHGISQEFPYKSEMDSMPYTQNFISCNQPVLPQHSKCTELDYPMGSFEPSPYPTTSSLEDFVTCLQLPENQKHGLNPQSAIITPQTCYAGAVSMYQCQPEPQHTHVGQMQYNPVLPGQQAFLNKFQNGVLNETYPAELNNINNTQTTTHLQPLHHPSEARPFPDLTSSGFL
In short: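 HepG2 cells transiently transfected with cis-element-driven multiplexed reporter transcription units; endogenous transcription factor activity measured as reporter mRNA 24 h after dosing. RT-PCR, 6-FAM labelling, HpaI digestion, capillary electrophoresis; bidirectional fitting versus DMSO baseline.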

[15] = ATG_AP_1_CIS: Attagene CIS-FACTORIAL HepG2 Assay for human Activator Protein 1 (AP-1) (AID 2282931); details: HepG2 Attagene cis-factorial AP-1 reporter mRNA; actives raise or lower the signal
In short: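 HepG2 cells transiently transfected with cis-element-driven reporter transcription units, dosed for 24 hours. Reporter mRNA measured by RT-PCR, 6-FAM labelling, HpaI digestion and capillary electrophoresis. Bidirectional fitting against DMSO baseline.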

[16] = ATG_AP_2_CIS: Attagene CIS-FACTORIAL HepG2 Assay for human Activator Protein 2 (AP-2) (AID 2282932); details: HepG2 AP-2 cis-reporter, Attagene transcription factor profiling; actives raise or lower the signal
In short: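 HepG2 cells were transiently transfected with multiple cis-promoter reporter transcription units and dosed for 24 h. Reporter mRNA was measured by RT-PCR with capillary electrophoresis fluorescence; bidirectional fits relative to DMSO baseline.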

[17] = ATG_BRE_CIS: Attagene CIS-FACTORIAL HepG2 Assay for human Bone Morphogenetic Protein (BMP) Response Element (BRE) (AID 2282933); details: HepG2 BMP response element reporter, Attagene transcription factor profiling; actives raise or lower the signal
In short: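 Gain- or loss-of-signal was derived by bidirectional fitting against DMSO controls. The signal came from reporter mRNA, measured by RT-PCR and capillary electrophoresis, in HepG2 cells transiently carrying multiple reporter units and dosed for 24 h.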

[18] = target: Retinoic acid receptor alpha (Homo sapiens) (UniProt P10276); test: ATG_DR5_RAR_CIS: Attagene CIS-FACTORIAL HepG2 Assay for human Retinoic Acid Receptor Alpha (RARE), DR5 submotif (AID 2282934); details: HepG2 Attagene cis-factorial RARE DR5 reporter, mRNA; actives raise or lower the signal
Chain of Retinoic acid receptor alpha (Homo sapiens) (P10276 whole entry, looked up): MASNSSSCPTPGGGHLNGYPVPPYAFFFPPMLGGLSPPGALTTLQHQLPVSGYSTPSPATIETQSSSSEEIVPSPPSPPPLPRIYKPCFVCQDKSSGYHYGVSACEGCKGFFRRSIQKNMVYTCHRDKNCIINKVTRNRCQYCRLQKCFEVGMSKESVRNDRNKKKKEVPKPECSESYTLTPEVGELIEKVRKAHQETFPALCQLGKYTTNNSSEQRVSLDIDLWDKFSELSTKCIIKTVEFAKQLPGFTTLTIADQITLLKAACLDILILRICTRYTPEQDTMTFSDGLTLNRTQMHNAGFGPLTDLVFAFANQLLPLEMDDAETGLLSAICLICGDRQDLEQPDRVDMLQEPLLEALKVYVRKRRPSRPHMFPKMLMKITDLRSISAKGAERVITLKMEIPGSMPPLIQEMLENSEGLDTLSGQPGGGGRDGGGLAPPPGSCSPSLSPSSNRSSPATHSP
In short: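 HepG2 cells transiently transfected with multiplexed reporter units under cis (DR5 RARE) promoters, so endogenous transcription factor activity is measured. After 24 h compound exposure, reporter mRNA is quantified by RT-PCR with fluorescent labelling and capillary electrophoresis; bidirectional fitting versus DMSO.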

[19] = APR_HepG2_StressKinase_72hr: Apredica 72-hour HepG2 Assay for Stress Kinase (AID 2282921); details: HepG2 stress kinase (phospho-c-Jun) imaging, actives raise or lower the signal
In short: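 Cells were exposed for 72 h to ten concentrations (0.39–200 uM, duplicate) at 0.5% v/v DMSO final, then fixed with 3.7% formaldehyde, permeabilized and immunostained for phospho-c-Jun (Cy3 secondary) with Hoechst nuclear counterstain.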

Measured: AC50

C[C@]12C[C@H](O)[C@H]3[C@@H](CCC4=CC(=O)CC[C@@]43C)[C@@H]1CC[C@@H]2C(=O)CO
active: [1] 32.9 µM | [2] 34.5 µM | [3] 120 µM | [5] 96.6 µM | [8] 148 µM
not listed: [19]
inactive: all other assays above

O=C(O)C1(C(=O)Nc2ccc(Cl)cc2Cl)CC1
not listed: [10] | [17]
inactive: all other assays above

O=C(O)c1ccccc1
not listed: [10] | [15] | [17] | [18] | [19]
inactive: all other assays above

CCCCC(CC)COC(=O)c1ccccc1C(=O)O (configuration not stated)
not listed: [10] | [14] | [15] | [17] | [18] | [19]
inactive: all other assays above

CN(C)C(=O)Nc1ccc(Cl)c(Cl)c1
inactive: [1] | [2] | [4] | [5] | [6] | [7] | [8] | [9] | [11] | [12] | [13] | [16] | [17] | [18]
active: [3] 15.7 µM | [12] 79.1 µM | [17] 22.2 µM

O=C(c1ccccc1)C1CCCCC1
active: [14] 17.2 µM
inactive: [1] | [2] | [3] | [4] | [5] | [6] | [7] | [8] | [9] | [10] | [11] | [12] | [13] | [14] | [15] | [16] | [17] | [18]

N[C@@H](Cc1cc(I)c(Oc2ccc(O)c(I)c2)c(I)c1)C(=O)O
not listed: [10] | [14] | [15] | [17] | [18]
inactive: all other assays above
